Compound activity: PubChem, Broad Institute
Tg IFNy HTS: T. gondii growth inhibition under IFN-gamma. activity change, negative = inhibition, % (no concentration beside the values). 69,000 compounds, 3.8% hits. Toxoplasma gondii growth in IFN-gamma-treated host cells; hits give low values; in the data active = activity change below about -70%, passing the limit was not always enough;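 note: host cells are HeLa cells infected with Toxoplasma gondii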
* = called active by the depositor; i = inactive; ! = not confirmed by another sample. Shown is part of a subset that was picked to be rich in hits.

SMILES	Tg IFNy HTS
COc1ccc(Nc2nnc(C)c3ccccc23)cc1C(=O)N1CCCCC1	-41
CCOC(=O)c1cnc2ccc(C(=O)OC)cc2c1Nc1ccc(C(=O)O)cc1	-47
O=C(c1ccc(F)cc1)N1CCc2c([nH]c3ccccc23)C1c1cccnc1 (configuration not stated)	-47
O=C1CCc2cc(S(=O)(=O)NCCc3ccccc3)cc3c2N1CCC3	-5
CC1CCN(c2ncnc3c2cnn3CC(=O)NCc2ccccc2Cl)CC1	-95*
CCOCC1CC2(COCCN2S(=O)(=O)c2ccc(OC)cc2)CO1 (configuration not stated)	-8
C1=CCC(CN(CCCn2ccnc2)Cc2cccnc2)CC1 (configuration not stated)	-19
CC(C)Oc1ccc(C(=O)NCCc2csc(-c3ccc(Cl)cc3)n2)cc1	7
CNC(=O)c1ccc(CNC(=O)Cc2c(C)[nH]c3c(C)ccc(C)c23)o1	5
COC(=O)C1=C(C)NC(C)=C(C(=O)OC/C=C/c2ccccc2)C1c1cccc([N+](=O)[O-])c1 (configuration not stated)	-2
Cc1cnc(C(=O)N2CC3CCC2C3OCC(C)C)cn1 (configuration not stated)	-23
CC1(C)CC(=O)c2c(C(F)(F)F)nn(-c3ccc(C(N)=O)c(NC4CCC(O)CC4)c3)c2C1 (configuration not stated)	-77*
Nc1nc(N2CC(c3ccccn3)C2)c2cn[nH]c2n1	1
Cc1nc(-c2ccc(Cl)cc2)sc1CCNC(=O)c1ccc(C(C)(C)C)cc1	-66
O=c1ccc2cc(S(=O)(=O)Nc3cccc(F)c3)ccc2[nH]1	i
C[C@@H]1CN([C@@H](C)CO)S(=O)(=O)c2ccc(-c3ccncc3)cc2O[C@H]1CN(C)S(C)(=O)=O	72
[O-][NH2+]c1ccc(O)c2ncccc12	-84*!
CCc1ccc(S(=O)(=O)Nc2ccc3c(c2)CCC(=O)N3CC(C)C)cc1	-90*
CC1=C(C(=O)NCCCN2CC(C)CC(C)C2)C2(CCCCC2)OC1=O (configuration not stated)	-80*
CCOc1ccc(NC(=O)Cn2ncc3c(N(CC)CC)ncnc32)cc1	75
COc1ccc(C(=O)N(Cc2cccc(F)c2)C2(C(=O)NCc3ccccc3)CCN(C(C)=O)CC2)cc1	-53
Cc1[nH]c2ccc(CNC(=O)C(c3cccnc3)N3CCOCC3)cc2c1C (configuration not stated)	-3
COc1ccc2c3c(n(C)c2c1)[C@H](CO)N(CC1CC1)CC31CCN(S(=O)(=O)c2cccs2)CC1	-59
Cc1ccc(-c2nc(Cn3nnc(-c4nc(-c5cccs5)no4)c3C)c(C)o2)cc1	-52
N#Cc1cnc(Sc2nnc(-c3cccs3)n2-c2ccc(Cl)cc2)nc1N	-26
SMILES	Tg IFNy HTS
O=C(NCCc1csc(-c2ccc(F)cc2)n1)C(=O)Nc1cc(F)ccc1F	-24
COc1ccc(NC(=O)C2=NOC3(CCCN(S(=O)(=O)c4ccc(F)cc4)C3)C2)cc1 (configuration not stated)	-61
Cc1c(Cl)cc(C(=O)N2CCCC(N(C)CCN(C)C)C2)cc1Cl (configuration not stated)	-16
CN1C(=O)CCc2cc(NS(=O)(=O)Cc3cccc(Cl)c3)ccc21	23
Cc1ccc(NC(=O)C(=O)NCCc2csc(-c3ccc(C(F)(F)F)cc3)n2)cc1F	119
COc1ccc2nc(CCC(=O)O)[nH]c2c1	11
COCCN1CCN(c2ccc3ccc(C(=O)CCN4CCOCC4)cn23)CC1	-27
COc1ccccc1-c1nc(Cc2noc(-c3ccccc3)n2)c(C)o1	116
Cc1onc(-c2ccccc2)c1CNC(=O)NC1CCN(C(=O)OCc2ccccc2)CC1	-82*
COc1cccc(S(=O)(=O)Nc2ccc3c(c2)C(=O)N(C)C[C@H](OC)[C@H](C)CN(Cc2ccccc2F)[C@H](C)CO3)c1	-57
C=CC(=O)Nc1cccc(Oc2nc(Nc3ccc(N4CCN(C)CC4)cc3)ncc2Cl)c1	-57
CCOC(=O)c1nc(Nc2ccc(CC)cc2)c2ccccc2n1	-38
C1=C(CCNc2nc(-c3nnc(-c4ccccc4)o3)nc3ccccc23)CCCC1	-99*
COc1cc2c(cc1CN1CCN(c3ncc(F)cn3)CC1)OCCCO2	-4
CCOc1ccc(NC(=O)N2CCN(Cc3nc(-c4ccc(C)cc4)oc3C)CC2)cc1	1
CCOc1ccc(NC(=O)Cn2c(=O)cc(-c3nc(C)no3)c3ccccc32)cc1	21
C/C=C/c1ccc(C2[C@@H]3CN(C(=O)Nc4ccccc4F)C[C@H]2N3)cc1 (some centres not stated)	-33
Fc1cnc(N2CCOCC3(CCCN(Cc4ccccc4)C3)C2)nc1 (configuration not stated)	2
CC1CCCCN1C(=O)c1ccn(-c2ccc3ccccn23)n1 (configuration not stated)	-20
CCOc1ccccc1-c1nc(Cc2noc(-c3cccnc3)n2)c(C)o1	-79*
Clc1ccc(SCc2ccsc2-c2ncns2)cc1	-77*
Cc1cc(C)n(CCc2c(-c3ccccc3)ncn2CCN2CCOC2=O)n1	-1
Cc1ccc(S(=O)(=O)Nc2ccc3c(c2)C(=O)N(C)[C@@H]2CC[C@H](CC(=O)NCCc4ccncc4)O[C@H]2CO3)cc1	-13
Cc1nnc(CNC(=O)CC2(Cc3ccccc3)C(=O)N(C)c3ccccc32)o1 (configuration not stated)	-5
c1ccc(C2CCCN2Cc2cnc(N3CCCC3)nc2)nc1 (configuration not stated)	0
Cc1noc(C)c1CN(C)C(=O)c1cccc(NCc2cccnc2)c1C	-9
COC(=O)c1c(NCCC(C)C)c2cccc(Cl)c2[nH]c1=O	-85*
CCN(CC)c1ncnc2c1cnn2CC(=O)Nc1ccc(OC)cc1	89
Cc1cnc(N2CCC3C2CCC(=O)N3c2cccnc2)nc1 (configuration not stated)	95
